# Assay results from publication PMC5540273 (PLoS ONE, 2017).
# Key:
# Settings in all cases: concentration: 1 μM, replicates: in singlicate; n = 1
# CDKL5 = tested on: CDKL5
# CHEK1 = tested on: CHEK1
# CHEK2 = tested on: CHEK2
# CIT = tested on: CIT
# CLK1 = tested on: CLK1
# CLK2 = tested on: CLK2
# CLK3 = tested on: CLK3
# CLK4 = tested on: CLK4
# CSF1R-autoinhibited = tested on: CSF1R-autoinhibited
# CSF1R = tested on: CSF1R
# CSK = tested on: CSK
# CSNK1A1L = tested on: CSNK1A1L
# CSNK1A1 = tested on: CSNK1A1
# CSNK1D = tested on: CSNK1D
# CSNK1E = tested on: CSNK1E
# CSNK1G1 = tested on: CSNK1G1
# CSNK1G2 = tested on: CSNK1G2
# CSNK1G3 = tested on: CSNK1G3
# CSNK2A1 = tested on: CSNK2A1
# CSNK2A2 = tested on: CSNK2A2
# 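Note: KINOMEscan kinase panel screen.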
Compound,%Inh (CDKL5),%Inh (CHEK1),%Inh (CHEK2),%Inh (CIT),%Inh (CLK1),%Inh (CLK2),%Inh (CLK3),%Inh (CLK4),%Inh (CSF1R-autoinhibited),%Inh (CSF1R),%Inh (CSK),%Inh (CSNK1A1L),%Inh (CSNK1A1),%Inh (CSNK1D),%Inh (CSNK1E),%Inh (CSNK1G1),%Inh (CSNK1G2),%Inh (CSNK1G3),%Inh (CSNK2A1),%Inh (CSNK2A2)
COc1ccc(-c2coc3ccc(-c4nnc(C)o4)cc23)cc1,51%,0%,13%,16%,3%,22%,0%,27%,7%,9%,0%,0%,0%,0%,0%,4%,1%,0%,0%,15%
O=c1cc(N2CCOCC2)nc2n(Cc3ccccc3F)ccn12 [GSK2297428],0%,9%,0%,18%,36%,0%,22%,54%,7%,0%,0%,0%,28%,25%,33%,9%,0%,28%,0%,0%
Fc1ccc(-c2nc[nH]c2-c2ccncc2)cc1 [SB-217360],2%,0%,16%,93.7%,5%,10%,10%,0%,0%,0%,6%,24%,93.3%,91.9%,97.7%,5%,0%,5%,0%,0%
Cn1cncc1C(=O)NC1CCN(c2ccnc(Nc3ccc(F)cc3)n2)C1 (centres unmarked) [GSK1379717],0%,0%,0%,0%,23%,0%,0%,0%,0%,6%,9%,0%,0%,0%,0%,0%,0%,17%,0%,0%
O=C1NC(=O)C(c2ccc(Cl)cc2)=C1Nc1cccc(Cl)c1 [SB-317651],0%,0%,0%,0%,91.6%,34%,2%,16%,6%,13%,0%,16%,22%,0%,0%,0%,0%,88%,0%,0%
COc1ccc2cc(-c3nc(-c4ccccc4C(C)C)[nH]c3-c3ccncc3)ccc2c1 [SB-660566],37%,4%,0%,28%,12%,0%,0%,0%,0%,8%,0%,20%,0%,22%,34%,10%,0%,0%,0%,2%
Nc1cccc(-c2ccc3c(N)n[nH]c3c2)n1 [GSK2192730],4%,0%,13%,17%,28%,18%,0%,0%,0%,14%,15%,0%,77%,0%,39%,4%,0%,19%,27%,42%
CC(=O)c1c(C)c2cnc(Nc3ccn(C)n3)nc2n(C2CCCC2)c1=O,0%,0%,0%,4%,19%,16%,0%,9%,12%,0%,1%,0%,3%,0%,0%,0%,0%,16%,56%,50%
O=C1NC(=O)C(c2ccc(Cl)cc2)=C1Nc1ccc(O)cc1 [SB-340867],0%,0%,0%,0%,51%,65%,0%,29%,0%,0%,0%,2%,0%,0%,0%,0%,0%,32%,0%,0%
Cc1cnc(N)c(/C=C/c2cncc(C(=O)NCCc3ccc(Cl)cc3Cl)c2)c1.Cl [GSK190937],9%,0%,26%,31%,38%,48%,0%,57%,6%,25%,0%,0%,0%,34%,20%,24%,2%,3%,0%,0%
